Screening data as filed in PubChem BioAssay.
IMPase Li cell – membrane-permeable IMPase blocker, potentiated with lithium; Potency, µM (titrated, usually from 59.4 µM), most hits filed as inhibitors; CHO-M1 cells, IP1 TR-FRET (IP-One), carbachol + lithium; 210,000 tested, 0.35% active; active = well fitted inhibition curve with a large enough effect; inconclusive = small, poorly fitted or top-dose-only effect; inactive = no such curve, though single readings can be large or run the other way;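 also: IP1 builds up when IMPase is blocked and the TR-FRET signal falls; nearly all actives have a fitted effect of over 50% in size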
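Test compounds were applied to CHO-M1 cells previously cultured for 16–30 h at 2000 per well. A small lithium amount accompanied them; after 30 min at 37C, IP1 was quantified by TR-FRET.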
HPGD inh – inhibitors of human 15-hydroxyprostaglandin dehydrogenase (HPGD). P15428. Potency, µM, hits mostly inhibitors. 150,000 tested, 4.3% active. purified HPGD, NADH fluorescence kinetic, PGE2 substrate. AID 894
Target sequence (P15428 whole entry, looked up): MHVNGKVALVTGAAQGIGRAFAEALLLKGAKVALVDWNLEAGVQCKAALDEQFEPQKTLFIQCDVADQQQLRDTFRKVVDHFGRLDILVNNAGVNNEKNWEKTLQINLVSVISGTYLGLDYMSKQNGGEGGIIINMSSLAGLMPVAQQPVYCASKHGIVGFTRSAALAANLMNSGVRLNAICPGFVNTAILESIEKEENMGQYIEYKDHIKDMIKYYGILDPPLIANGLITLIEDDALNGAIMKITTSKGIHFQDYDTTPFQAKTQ
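20 nM HPGD preincubated 15 min at room temperature with compound in 50 mM Tris-HCl pH 8, 0.01% Tween 20. Started with 1 mM NAD+ and 30 uM prostaglandin E2; NADH fluorescence (360/450 nm) read 5 times over 30-s intervals, last minus first.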
ALDH1A1 block – ALDH1A1 (human) enzyme inhibition. Purified ALDH1A1, NADH fluorescence, propionaldehyde substrate. Potency, µM (highest dose often 75.3 µM), hits mostly inhibitors. 220,000 tested, 7.3% active
Target sequence (P00352 whole entry, looked up): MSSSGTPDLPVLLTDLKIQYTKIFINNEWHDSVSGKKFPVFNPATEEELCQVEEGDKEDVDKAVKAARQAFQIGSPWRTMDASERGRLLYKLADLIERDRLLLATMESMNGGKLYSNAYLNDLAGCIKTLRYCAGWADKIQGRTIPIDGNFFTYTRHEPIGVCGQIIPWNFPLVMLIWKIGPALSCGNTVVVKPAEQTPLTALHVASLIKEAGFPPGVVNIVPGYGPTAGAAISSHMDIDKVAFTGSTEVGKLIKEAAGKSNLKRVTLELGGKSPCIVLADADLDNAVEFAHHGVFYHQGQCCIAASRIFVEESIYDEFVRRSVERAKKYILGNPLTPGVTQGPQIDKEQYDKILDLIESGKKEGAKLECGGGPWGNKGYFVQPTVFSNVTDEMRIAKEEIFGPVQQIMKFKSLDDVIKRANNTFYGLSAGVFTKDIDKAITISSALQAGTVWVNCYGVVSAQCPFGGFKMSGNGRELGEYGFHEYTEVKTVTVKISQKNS
IMPase inh – membrane-permeable compound that blocks inositol monophosphatase; CHO-M1 cells, IP1 accumulation, HTRF TR-FRET ratio; inhibition (IP1 accumulation), % at 46.1 µM; 120,000 tested, under 10 active; active = well fitted curve in the direction sought with a large enough effect in the signal ratio, not every such curve was filed as active; inconclusive = small, poorly fitted or top-dose-only effect, or a change in a side signal; inactive = no such curve, though single readings can be large or run the other way; the % refers to the signal ratio;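 also: cells stimulated with carbachol in lithium chloride buffer; higher means more IMPase inhibition seen as more IP1 and lower FRET ratio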
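CHO-M1 cells (CHO stably expressing M1 receptor), compound up to 46 uM final, stimulated with carbachol (50 uM as added) in buffer with 50mM LiCl, pH 7.4, 30 min at 37C. Cytosolic IP1 read by TR-FRET; AC50 from Hill fits.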
PNC assembly inh – inhibitors of perinucleolar compartment assembly | PC3M PTB-GFP, PNC prevalence imaging, 16 h; stronger effect = lower value | activity change (PNC), negative = inhibition, % at 10 µM | 140,000 tested, 3.1% active | AID 2417;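 active = readout at or below -70, meaning at least 70% loss of cells showing the perinucleolar compartment, a nuclear body marking cancer cells; inconclusive = readout between -30 and a set limit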
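Compounds are pinned in duplicate onto adhered PC3M cells stably expressing GFP-tagged PTB and incubated 16 h at 37 C. Cells are then fixed, nuclei stained with Hoechst, and PNC-positive cells counted.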
Hits are given with their value; 0 = inactive; ? = inconclusive; - = no result given; [ ] = remark or other dose. Hits are enriched below; roughly 11% of the tested compounds scored in any of these assays. Unless noted, calls follow the shape of the dose curve; as a rule, active = well fitted inhibition curve with a large enough effect (not every such curve was filed as active); inconclusive = small, poorly fitted or top-dose-only effect, or another doubt; inactive = no such curve, though single readings can be large or run the other way.

SMILES | IMPase Li cell | HPGD inh | ALDH1A1 block | IMPase inh | PNC assembly inh
COc1ccc(CSc2nnc3n(C)c(=O)c4c5c(sc4n23)CCCC5)cc1 | - | - | 0 | 0 | 0
O=C(O)c1c(Cl)c(Cl)c(Cl)c(Cl)c1-c1c2cc(I)c(=O)c(I)c-2oc2c(I)c(O)c(I)cc12 | ? | 32µM | 32µM | - | -
Cc1ccc(-n2c3c(c(=O)[nH]c2=O)C(NC(=O)C(C)(C)C)(C(F)(F)F)C(=O)N3)cc1 (stereo not given) | - | - | - | 0 | -
COC(=O)C/C=C/[C@@H](C)[C@@H](Cc1ccccc1Br)OC | 0 | 0 | 0 | - | -
O=C(O)c1ccc(NC(CSCc2ccc(F)cc2)C(=O)O)c([N+](=O)[O-])c1 (stereo not given) | 0 | 0 | 22.4µM | 0 | ?
Cc1cccc([N+](=O)[O-])c1C | 0 | 0 | 0 | - | -
C=C(C)C(O)C(CC/C=C(\C)C(=O)OCC)OC (stereo not given) | - | - | 0[13.5 µM] | - | -
O=c1oc2ccccc2c(N2CCCC2)c1CN1CCCC1 | 0 | 0 | 14.1µM | 0 | ?
COc1cc(C(=O)OCCNC(=O)c2ccncc2)cc(OC)c1OC | 0 | 0 | 0 | 0 | -111
Cc1ccc(C(=O)CSc2nnc(-c3ccccc3)o2)cc1 | 0 | 0 | 0 | 0 | -95
CCc1c(C)n([O-])c2c([n+]1=O)CCC2 | 0 | 0 | 0 | 0 | -81
Cc1cccc(NC(=O)N(Cc2cc3cc(C)ccc3[nH]c2=O)CC2COCCO2)c1 (stereo not given) | 0 | - | 32µM | - | -
COc1ccc(S(=O)(=O)CCc2nnc(NC(=O)c3cccs3)s2)cc1 | ? | 0 | 0 | ? | 0
Cc1ccc(C(C[N+](=O)[O-])n2nc(C)cc2C)cc1 (stereo not given) | 0 | 16µM | ? | 0 | 0
Cc1cccc(OCCNc2cc(N3CCN(C)CC3)ccc2[N+](=O)[O-])c1 | 0 | 0 | 0 | - | 0
O=C(CCN1C(=O)C2C3C=CC(C3)C2C1=O)Nc1ccccn1 (stereo not given) | 0 | 0 | ? | 0 | 0
CCC(C)NC(=O)c1ccccc1NS(=O)(=O)c1ccc(OC)c(OC)c1 (stereo not given) | 0 | 0 | 0 | 0 | 0
COc1ccc(CCC(=O)OCC(=O)c2cccc(OC)c2)cc1 | 0 | - | ? | - | -
CC1=C(C(=O)Nc2cccnc2)C(c2ccccn2)n2nnnc2N1 (stereo not given) | 0 | 0 | 14µM | 0 | 0
CC(=O)OCC1(C)CN(c2ccccc2)NC1=O (stereo not given) | 0 | - | 10µM | - | -
CC(C)CNc1oc(-c2ccco2)nc1C#N | 0 | ? | ? | ? | -100
O=C(c1ccc(C#CC2(O)CCCCC2)cc1)N1CCN(Cc2ccccc2)CC1 | 0 | 0 | 0 | ? | 0
OCCOCCN1CCN(C(=S)Nc2ccccc2)CC1 | 0 | - | 0 | - | -
COC(=O)c1sc(NC(=O)c2cccc([N+](=O)[O-])c2)c(C(N)=O)c1C | 0 | 28µM | 10µM | - | ?
COc1cccc(CC2(CO)CCCN(Cc3ccccc3-c3ccco3)C2)c1 (stereo not given) | 0 | - | ? | - | -
SMILES | IMPase Li cell | HPGD inh | ALDH1A1 block | IMPase inh | PNC assembly inh
CC(C)N=C=NC(C)C | 0 | 0 | 0 | - | -
O=C(CSc1nnc(SCc2ccccc2)s1)N/N=C/C=C/c1ccco1 | 0 | 28.2µM | 14.1µM | - | 0
Cc1[nH]c2ccccc2c1C1N2CC3(C)CN1CC(C)(C2)C3=O (stereo not given) | - | - | - | 0 | -
O=C(Oc1oc(-c2ccco2)nc1C=Nc1ccccc1)c1ccoc1 | 0 | 5µM | ? | 0 | ?
COc1ccc(-n2c(SCCC#N)nnc2-c2cc(Cl)ccc2OC)cc1Cl | ? | 20µM | 0 | 0 | 0
COC(=O)C1Sc2[nH]c(=O)sc2C(c2ccc(Cl)cc2)C1C(=O)OC (stereo not given) | 0 | 0 | 11.2µM | 0 | 0
COc1ccc(NC(=O)CSc2nc3nc(-c4cccs4)cc(C(F)(F)F)c3c(=O)[nH]2)c(OC)c1 | 0 | 0 | 0 | - | 0
Cn1cnnc1Sc1nc2c(c(=O)n(C)c(=O)n2C)n1Cc1ccccc1Cl | 0 | 0 | 0 | 0 | -92
Cc1ccc(Cn2ncc(Cl)c(Cl)c2=O)cc1 | 0 | 0 | 25µM | - | -105
Cc1ccc2c(c1)Oc1ccc(NC(=O)CCl)cc1C(=O)N2 | 0 | - | 11.2µM | - | -
O=C(O)c1ccccc1CN1CCC[C@@H](C(=O)O)C1 | 0 | 0 | 0[13.5 µM] | - | -
O=C(CCS(=O)(=O)Cc1ccccc1)N1CCN(c2ccc([N+](=O)[O-])cc2)CC1 | 0 | - | 25µM | - | -
NS(=O)(=O)c1ccc(NC(=O)COC(=O)c2cnc(Cl)c(Cl)c2)cc1 | - | - | 20µM | - | -
O=C(O)c1ccccc1NS(=O)(=O)c1cccc2cccnc12 | 0 | 0 | 0 | 0 | 0
O=C(c1ccc(NC(=S)Nc2ccc(Cl)c(Cl)c2)cc1)N1CCCC1 | 0 | 11.2µM | ? | 0 | 0
O=C(CSC1=NCCS1)c1ccc(Cl)cc1 | 0 | - | ? | - | -
COc1ccc(C(=O)N2CCCC(c3ccccc3)=N2)cc1 | 0 | - | ? | - | -
O=C(COc1cccc2c1CCN(Cc1ccccc1)C2=O)NCc1ccco1 | 0 | 0 | 20µM | 0 | ?
O=c1c(-c2ccc(F)cc2)nc2cncnc2n1Cc1ccc(F)cc1 | 0 | - | 0 | - | -
O=C(CNC(=S)N(Cc1ccccc1F)C1CCCCC1)NC1CC1 | 0 | 0 | 13µM | 0 | 0
C=CCOc1ccc(C2NC(=S)NC3=C2CCc2ccccc23)cc1 (stereo not given) | - | - | 1µM | - | -
CCOc1ccccc1CNS(=O)(=O)c1ccc2[nH]c(=O)sc2c1 | 0 | 0 | ? | 0 | -106.5
O=C(Nc1nn[nH]n1)c1nc(-c2ccccc2)cc(=O)[nH]1 | 0 | 0 | 0[13.5 µM] | - | -
COc1ccc(CCNC(=O)Cc2cccs2)cc1 | 0 | 35µM | 0 | - | 0
CC(C)(C)c1nnc2sc(SCC(=O)c3ccc(Cl)cc3)nn2c1=O | 0 | 28µM | 4.5µM | 0 | 0
SMILES | IMPase Li cell | HPGD inh | ALDH1A1 block | IMPase inh | PNC assembly inh
CCOC(=O)Nc1sc2nc(C)cc(C)c2c1-n1cccc1 | 0 | 0 | ? | 0 | 0
CCOC(=O)c1cccnc1NC(=O)c1ccccc1 | 0 | 0 | 0 | - | 0
CCOc1ccccc1NC(=O)Cn1cnc2c1c(=O)n(C)c(=O)n2C | - | - | - | 0 | -
Cn1nc(C(=O)OCCN2C(=O)c3ccccc3C2=O)c2ccccc2c1=O | 0 | 20µM | 0 | 0 | 0
O=C(Cc1cccs1)NCc1ccncc1 | 0 | 0 | 0 | 0 | ?
Cc1ccc(C)c([C@@H]2NC(=O)c3ccccc3N2)c1 | 0 | ? | ? | - | -
Cn1c(SCc2ccc(Br)cc2)nnc1-c1cccs1 | 0 | 0 | 0 | 0 | 0
CC(C)c1ccc2c(c1)CC[C@H]1[C@@](C)(CN)CCC[C@@]21C | 0 | 0 | 0[13.5 µM] | - | -
CCCCN(CC)C(=O)CN1C(=O)c2ccccc2C1=O | 0 | 0 | 0 | 0 | 0
Cc1ccc(S(=O)(=O)N/N=C\c2cccnc2)cc1 | 0 | 0 | ? | 0 | -88
Cc1ccccc1NS(=O)(=O)c1cc(C(=O)Nc2cccc([N+](=O)[O-])c2)ccc1C | 0 | 0 | 22.4µM | - | 0
COC(=O)[C@](C)(N)Cc1ccc(O)cc1 | - | - | - | 0 | -
CC(=O)Nc1ccc(S(=O)(=O)Nc2ccc(S(=O)(=O)N3CCCCCC3)cc2)cc1 | 0 | 0 | 4µM | 0 | 0
Cc1cc(C)c(C(=O)CSc2nc3ccccc3c(=O)[nH]2)cc1C | 0 | - | ? | - | -
